Experimental data published in PubChem BioAssay.
Entries with a potency or affinity are not part of this list. Inconclusive results are not listed. Calls of active or inactive are those of the source.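 Rule for the calls, unless noted: active = fitted half-maximal concentration for viability loss no higher than twice the top valid dose, in every repeat run; inconclusive = repeat runs disagree, flat partial loss, or poor curve fit; inactive = the rest.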

How the values were obtained:
[1] = RMG-1 ovarian cancer cell viability loss – cherry-pick, dose response (AID 687029;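 active = signal drop whose fitted half-maximal concentration is at most twice the top valid dose, in every test run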;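 note: cells exposed to compound for 96 hours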)
[2] = IOSE-T80 viability loss, PAX8-independent line – cell-based, cherry-pick, selectivity assay for PAX8 inhibitor project, dose response (AID 687032);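 note: cells exposed to compound for 96 h before reading; 0% = neutral control wells and -100% = 2 µM mitoxantrone kill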
[3] = CMV-driven luciferase expression suppression in HEK293 – cell-based, luminescence, dry powder, counter-screen for Pax8 inhibitor project, dose response (AID 743020;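 active = signal-lowering compounds whose fitted half-maximal concentration is at or below twice the top tested dose in every run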;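 note: HEK293 cells stably expressing the CMV luciferase reporter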)
[4] = general cell-killing toxicity readout – plate reader, dry powder samples, cytotoxicity control for PAX8 inhibitor project, dose response (AID 743021; call rule not given here)

Measured: activity change, negative = cytotoxicity

Cc1ccc(S(=O)(=O)CCC(=O)c2ccc(O)cc2O)cc1
inactive: all assays above

CN(C[C@H]1N[C@@H](CO)[C@@H]1c1ccc(C2=CCCC2)cc1)C(=O)c1ccncc1
inactive: [1] | [2] | [3]

O=C(Nc1cccc(F)c1)N1CCCCN2[C@@H](CO)[C@H](c3ccc(C#Cc4ccccc4)cc3)[C@@H]2C1
inactive: all assays above

COc1cc(Cl)c(NC2=CC(=O)C(=O)c3ccccc32)c(OC)c1
inactive: all assays above

CCC(OC(=O)c1ccc(S(C)(=O)=O)c([N+](=O)[O-])c1)C(=O)NC1C2CC3CC(C2)CC1C3 (stereo unspecified)
inactive: [1] | [2] | [3]

CC(=O)N1CCN(c2ccc(NC(=O)c3ccc([N+](=O)[O-])o3)cc2Cl)CC1
inactive: all assays above

C[C@@H]1CCCCO[C@@H](CN(C)Cc2ccc3c(c2)OCO3)[C@H](C)CN([C@@H](C)CO)C(=O)c2cc(NC(=O)Nc3ccc(C(F)(F)F)cc3)ccc2O1
inactive: all assays above

O=C(CCc1ccc(S(=O)(=O)NCc2ccccc2)cc1)NCc1ccco1
inactive: all assays above

CN(Cc1ccccc1)N=Nc1nc[nH]c1C(N)=O
inactive: all assays above

CCN(CC)c1ccc(C(NC(=O)C(C)C)c2ccc3cccnc3c2O)cc1 (stereo unspecified)
inactive: all assays above

CCN(CC(=O)Nc1c(F)cccc1F)C(=O)c1cc(S(=O)(=O)N(CC)CC)ccc1N1CCCCC1
inactive: all assays above

O=C(Nc1ccc(F)cc1)c1nc(S(=O)(=O)Cc2ccccc2)ncc1Cl
inactive: all assays above

O=C(Nc1cccc(Br)c1)c1ccc2c(c1)SC1=NS(=O)(=O)CCN12
inactive: all assays above

CC(=O)NC(CCc1ccc(Cl)c(Cl)c1)c1cccc(O)c(=O)c1 (stereo unspecified)
inactive: all assays above

CCSc1nc(-c2ccccc2)nc(C(Cl)Cl)n1
inactive: all assays above

O=C(O)c1cccc(N/N=C/c2cccs2)c1
inactive: all assays above

C=C1C(=O)[C@]23C[C@H]1CC[C@H]2[C@]1(C)[C@@H](OC(C)=O)CC[C@@](C)(C(=O)OC)[C@H]1C[C@@H]3OC(C)=O
inactive: [1] | [2] | [3] | [4] -15.7% [at 8 µM]

COc1ccc(C(=O)c2cc([N+](=O)[O-])ccc2N2CCOCC2)cc1
inactive: all assays above

O=C(Nc1cccc(C2=NCCN2)c1)Nc1cccc(C2=NCCN2)c1
inactive: all assays above

Cn1c(CCN2CCN(c3ccccn3)CC2)nc2cc(NS(=O)(=O)c3ccc(Cl)cc3)ccc21
inactive: all assays above

O=C(OCC(=O)N1CCN(C(=O)c2ccco2)CC1)c1cccc(S(=O)(=O)N2CCc3ccccc32)c1
inactive: all assays above

COc1ccc(NC(=O)C(Sc2nnc(-c3ccncc3)n2-c2ccccc2C)c2ccccc2)cc1Cl (stereo unspecified)
inactive: all assays above

CCCCn1nc(C(=O)Nc2cc(C(F)(F)F)ccc2N2CCOCC2)ccc1=O
inactive: all assays above

COc1ccc(COC(=O)c2cc([N+](=O)[O-])ccc2N2CCOCC2)cc1F
inactive: all assays above

O=C(NC1=CC(=O)c2ccccc2C1=O)c1ccccc1
inactive: [1] | [2] | [3]

CC(C)OCCCNC(=O)c1cccc(NC(=O)c2ccccc2)c1
inactive: all assays above

Oc1ccc(/C=N\Nc2cc(N3CCOCC3)nc(N3CCOCC3)n2)c(O)c1
inactive: all assays above

C=C(C)C(=O)OC1(C(F)(F)F)Oc2cc(C)ccc2NC1=O (stereo unspecified)
inactive: all assays above

COc1cc(OC)nc(-n2ncc(Br)c(Br)c2=O)n1
inactive: [1] | [2] | [3]

CC(C)N(CC(=O)Nc1ccc(Cl)cc1C(F)(F)F)C(=O)CCl
inactive: [1] | [2] | [3]

O=C(Nc1ccc(S(=O)(=O)NC2=NCCCCC2)cc1)c1ccc([N+](=O)[O-])s1
inactive: all assays above

CN(CCc1cn[nH]c1)Cc1nc(C(c2ccccc2)c2ccccc2)no1
inactive: all assays above

C[C@H]1CCCCO[C@@H](CN(C)Cc2ccc(C(F)(F)F)cc2)[C@@H](C)CN([C@@H](C)CO)C(=O)c2cc(NS(=O)(=O)c3ccc(Cl)cc3)ccc2O1
inactive: all assays above

CCN(CC)CC(C)(C)C(=O)/C=C/c1ccc(/C=C/C(=O)C(C)(C)CN(CC)CC)cc1
inactive: all assays above

Cn1nnnc1Sc1ncnc2scc(-c3cccc(C(F)(F)F)c3)c12
inactive: all assays above

C=C1C(=O)[C@@]23[C@H](O)C[C@@H]4C(C)(C)CC[C@H](O)[C@@]4(C)[C@@H]2CC[C@@H]1[C@H]3O
inactive: all assays above

COc1ccc(NS(=O)(=O)c2ccc(N3CCCC3)c(NC(=S)Nc3ccc(SC(F)F)cc3)c2)cc1
inactive: all assays above

C=CC(=O)N1C/C(=C/c2ccc(Cl)cc2)C(=O)/C(=C\c2ccc(Cl)cc2)C1
inactive: all assays above

O=C(N/N=C/c1ccc(O)cc1)c1[nH]c2ccc(Br)cc2c1-c1ccccc1
inactive: all assays above

CN(C)N=Nc1nc[nH]c1C(N)=O
inactive: all assays above

O=C(CN1C(=O)c2ccccc2S1(=O)=O)N1CCc2ccccc21
inactive: all assays above

C[C@H](CO)N1C[C@H](C)[C@H](CN(C)S(=O)(=O)c2cccc(F)c2)OCc2ccccc2-c2c(n(C)c3ccccc23)C1=O
inactive: all assays above

COc1ccc(Br)cc1/C=C/C(=O)c1ccc(NC(C)=O)cc1
inactive: all assays above

CCC(=O)Oc1ccc2c(C)cc(=O)oc2c1C(=O)c1ccccc1
inactive: all assays above

N=c1n(Cc2ccccc2)c2ccccc2n1CC(O)COc1ccc(Cl)cc1Cl (stereo unspecified)
inactive: all assays above

COc1ccc(-c2ccc3c(c2)[C@H]2[C@H](CCN2S(=O)(=O)c2ccc(OC)cc2)[C@H](CO)N3C)cc1
inactive: all assays above

COC(=O)[C@@]12C[C@@H](CC(=O)N3CCN(C(=O)c4ccco4)CC3)C(=O)N(Cc3ccco3)C1=CCC(C)(C)C2
inactive: all assays above

Cc1ccccc1N=C1N=C(N)c2ccccc21
inactive: all assays above

COc1cc(/C=N/NC(=O)c2ccc(CN3C(=O)c4cccc5cccc3c45)cc2)cc(OC)c1O
inactive: all assays above

Cc1ccc(S(=O)(=O)Nc2ccc3c(c2)C(=O)N([C@H](C)CO)C[C@H](C)[C@@H](CN(C)S(=O)(=O)c2ccc(C)cc2)OCCCC[C@H](C)O3)cc1
inactive: all assays above

C[C@H](CO)N1C[C@H](C)[C@@H](CN(C)Cc2ccncc2)Oc2ccc(NC(=O)Nc3ccc(C(F)(F)F)cc3)cc2CC1=O
inactive: all assays above

COc1cccc(/C=C2\SC(=S)N(CCC(=O)NCCc3ccc(O)cc3)C2=O)c1
inactive: all assays above

Cc1cccc(NC(=O)CC23CC4CC(C2)CC(n2nnc(C)n2)(C4)C3)c1
inactive: all assays above

CC(=O)OC(C)(C)/C=C/C(=O)[C@](C)(O)C1[C@H](O)C[C@@]2(C)C3CC=C4C(C=C(O[C@@H]5O[C@H](CO)[C@@H](O)[C@H](O)[C@H]5O)C(=O)C4(C)C)[C@]3(C)C(=O)C[C@]12C (stereo partly specified)
inactive: all assays above

O=C1c2ccccc2C(=O)c2[nH]c(=O)[nH]c21
inactive: all assays above

O=C(N/N=C/c1ccsc1)c1cc(-c2cccs2)nc2ccccc12
inactive: all assays above

FC(F)(F)c1nnc2c(Sc3ccccc3)nc3ccc(Cl)cc3n12
inactive: all assays above

COc1ccc(-c2cc(-c3ccccc3)c(C#N)c(S(C)(=O)=O)n2)cc1
inactive: all assays above

Nc1ncnc2c(C3OC(CO)C(O)C3O)scc12 (stereo unspecified)
inactive: all assays above

C[C@@H]1CCCCO[C@@H](CN(C)Cc2ccc(Cl)c(Cl)c2)[C@H](C)CN([C@@H](C)CO)C(=O)c2cc(NC(=O)CCC(F)(F)F)ccc2O1
inactive: all assays above

O=C(NC1CCCCC1)C(c1cccs1)N(C(=O)Cc1c[nH]c2ccccc12)c1ccc(F)cc1 (stereo unspecified)
inactive: all assays above

C[C@H](O)C#Cc1ccc2c(c1)O[C@H](CN(C)Cc1ccc(-c3ccccc3)cc1)[C@@H](C)CN([C@@H](C)CO)S2(=O)=O
inactive: all assays above

O=C(Nc1cccc(NC(=O)c2ccccc2Cl)c1)c1ccc([N+](=O)[O-])o1
inactive: all assays above

CCc1ccc2[nH]c3nc(N/N=C/c4ccc(O)cc4O)nnc3c2c1
inactive: all assays above
